Test results from the supplement of paper PMC11732987, “Enantioselective OTUD7B fragment discovery through chemoproteomics screening and high-throughput optimisation” (Communications Chemistry, 2025).

How the values were obtained:
Assay in all cases: log2 ratio of Biotin-Ahx-Ub-VS probe labelling (fragment/DMSO); higher = less target engagement (more negative = stronger competition), active = hit call of the paper (q ≤ 0.05, log2 ratio ≤ -1)
Conditions in all cases: compound concentration: 200 uM; treatment time: 3 h
USP42 = biological target: T1, USP42 (UniProt Q9H9J4)
T1 sequence (whole entry): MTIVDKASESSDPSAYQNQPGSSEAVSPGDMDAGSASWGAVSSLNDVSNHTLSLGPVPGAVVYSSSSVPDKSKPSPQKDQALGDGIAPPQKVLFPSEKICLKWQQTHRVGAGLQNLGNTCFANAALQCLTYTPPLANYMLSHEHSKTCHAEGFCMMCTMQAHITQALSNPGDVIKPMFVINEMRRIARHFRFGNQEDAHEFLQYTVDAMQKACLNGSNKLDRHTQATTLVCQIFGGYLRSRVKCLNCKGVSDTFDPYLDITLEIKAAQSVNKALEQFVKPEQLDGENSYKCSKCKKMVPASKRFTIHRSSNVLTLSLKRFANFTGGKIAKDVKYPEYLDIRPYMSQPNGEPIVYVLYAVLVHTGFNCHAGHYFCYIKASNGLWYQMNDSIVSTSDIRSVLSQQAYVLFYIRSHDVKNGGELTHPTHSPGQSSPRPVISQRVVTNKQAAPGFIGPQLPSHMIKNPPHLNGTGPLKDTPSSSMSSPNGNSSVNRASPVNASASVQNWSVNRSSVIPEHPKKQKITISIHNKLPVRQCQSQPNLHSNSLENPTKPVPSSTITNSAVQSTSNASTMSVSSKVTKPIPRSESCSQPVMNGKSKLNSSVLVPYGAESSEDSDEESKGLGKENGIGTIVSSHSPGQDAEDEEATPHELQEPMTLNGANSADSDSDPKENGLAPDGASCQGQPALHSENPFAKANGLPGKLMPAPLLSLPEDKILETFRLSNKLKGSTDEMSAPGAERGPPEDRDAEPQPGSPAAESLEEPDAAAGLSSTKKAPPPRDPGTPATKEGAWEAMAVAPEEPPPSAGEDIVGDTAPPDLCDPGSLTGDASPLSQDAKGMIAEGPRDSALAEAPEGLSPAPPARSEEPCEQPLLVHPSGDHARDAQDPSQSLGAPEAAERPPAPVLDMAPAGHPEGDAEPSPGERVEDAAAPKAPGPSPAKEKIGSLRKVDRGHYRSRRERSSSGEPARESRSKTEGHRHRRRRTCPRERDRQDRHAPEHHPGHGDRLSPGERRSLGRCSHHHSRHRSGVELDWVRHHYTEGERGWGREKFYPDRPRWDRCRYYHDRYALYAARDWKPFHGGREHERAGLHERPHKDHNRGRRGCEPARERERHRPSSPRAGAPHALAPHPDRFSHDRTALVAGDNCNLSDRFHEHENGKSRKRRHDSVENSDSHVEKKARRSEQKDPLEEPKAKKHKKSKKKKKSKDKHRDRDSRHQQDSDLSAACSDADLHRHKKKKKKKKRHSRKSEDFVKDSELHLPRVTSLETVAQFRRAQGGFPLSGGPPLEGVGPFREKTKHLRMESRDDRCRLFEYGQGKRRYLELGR
Procedure, shortened: (§1)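 Labelled DUBs from HEK293T lysate were NeutrAvidin-enriched, digested with LysC and trypsin, and run by diaPASEF LC-MS/MS. Before that, each 495 µg sample in Tris/CHAPS/IGEPAL buffer with protease inhibitors was treated in triplicate with fragment at 200 µM or vehicle for 3 h, then with Biotin-Ahx-Ub-VS at 0.5 µM final for 1 h. Values are average log2 ratios of fragment over vehicle by unpaired t-test, based on global-median-normalised Spectronaut label-free quantities from proteins with ≥2 unique peptides.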

USP46 = USP46 (UniProt P62068)
Procedure, shortened: as §1

USP47 = biological target: T2, USP47 (UniProt Q96K76)
T2 sequence (whole entry): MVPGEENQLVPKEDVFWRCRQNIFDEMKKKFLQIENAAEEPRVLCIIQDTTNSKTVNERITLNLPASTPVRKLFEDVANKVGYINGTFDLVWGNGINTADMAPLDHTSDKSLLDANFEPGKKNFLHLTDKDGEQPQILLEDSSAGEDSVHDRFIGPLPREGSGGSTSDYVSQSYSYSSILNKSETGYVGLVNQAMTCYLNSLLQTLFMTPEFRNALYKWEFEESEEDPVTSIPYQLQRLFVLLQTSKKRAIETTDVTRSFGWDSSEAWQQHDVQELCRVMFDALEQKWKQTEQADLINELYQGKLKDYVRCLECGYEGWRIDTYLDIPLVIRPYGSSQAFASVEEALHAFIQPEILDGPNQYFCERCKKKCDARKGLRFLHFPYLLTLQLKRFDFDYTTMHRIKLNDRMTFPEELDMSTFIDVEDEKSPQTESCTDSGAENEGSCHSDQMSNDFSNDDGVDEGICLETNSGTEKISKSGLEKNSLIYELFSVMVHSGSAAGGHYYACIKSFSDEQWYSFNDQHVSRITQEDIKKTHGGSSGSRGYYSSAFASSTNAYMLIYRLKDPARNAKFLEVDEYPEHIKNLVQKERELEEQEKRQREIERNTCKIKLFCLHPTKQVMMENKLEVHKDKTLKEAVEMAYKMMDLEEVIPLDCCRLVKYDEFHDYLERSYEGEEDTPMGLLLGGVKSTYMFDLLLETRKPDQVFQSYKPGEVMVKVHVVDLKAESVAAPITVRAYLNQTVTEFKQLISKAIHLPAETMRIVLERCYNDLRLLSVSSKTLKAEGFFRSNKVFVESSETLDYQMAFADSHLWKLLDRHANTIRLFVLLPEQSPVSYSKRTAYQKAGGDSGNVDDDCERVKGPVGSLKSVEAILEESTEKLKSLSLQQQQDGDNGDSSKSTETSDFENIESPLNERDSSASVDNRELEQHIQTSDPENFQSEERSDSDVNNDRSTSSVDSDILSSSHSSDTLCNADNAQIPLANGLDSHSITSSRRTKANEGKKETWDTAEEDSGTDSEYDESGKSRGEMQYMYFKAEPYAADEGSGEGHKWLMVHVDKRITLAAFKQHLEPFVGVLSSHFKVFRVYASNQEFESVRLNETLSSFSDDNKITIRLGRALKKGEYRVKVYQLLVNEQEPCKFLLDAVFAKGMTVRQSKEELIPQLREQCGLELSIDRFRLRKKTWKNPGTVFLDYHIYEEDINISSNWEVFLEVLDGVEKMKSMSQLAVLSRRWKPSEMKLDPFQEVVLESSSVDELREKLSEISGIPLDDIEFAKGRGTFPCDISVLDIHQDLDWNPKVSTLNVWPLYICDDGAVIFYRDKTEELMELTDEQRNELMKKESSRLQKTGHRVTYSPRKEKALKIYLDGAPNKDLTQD
Procedure, shortened: as §1

USP48 = biological target: T3, USP48 (UniProt Q86UV5)
T3 sequence (whole entry): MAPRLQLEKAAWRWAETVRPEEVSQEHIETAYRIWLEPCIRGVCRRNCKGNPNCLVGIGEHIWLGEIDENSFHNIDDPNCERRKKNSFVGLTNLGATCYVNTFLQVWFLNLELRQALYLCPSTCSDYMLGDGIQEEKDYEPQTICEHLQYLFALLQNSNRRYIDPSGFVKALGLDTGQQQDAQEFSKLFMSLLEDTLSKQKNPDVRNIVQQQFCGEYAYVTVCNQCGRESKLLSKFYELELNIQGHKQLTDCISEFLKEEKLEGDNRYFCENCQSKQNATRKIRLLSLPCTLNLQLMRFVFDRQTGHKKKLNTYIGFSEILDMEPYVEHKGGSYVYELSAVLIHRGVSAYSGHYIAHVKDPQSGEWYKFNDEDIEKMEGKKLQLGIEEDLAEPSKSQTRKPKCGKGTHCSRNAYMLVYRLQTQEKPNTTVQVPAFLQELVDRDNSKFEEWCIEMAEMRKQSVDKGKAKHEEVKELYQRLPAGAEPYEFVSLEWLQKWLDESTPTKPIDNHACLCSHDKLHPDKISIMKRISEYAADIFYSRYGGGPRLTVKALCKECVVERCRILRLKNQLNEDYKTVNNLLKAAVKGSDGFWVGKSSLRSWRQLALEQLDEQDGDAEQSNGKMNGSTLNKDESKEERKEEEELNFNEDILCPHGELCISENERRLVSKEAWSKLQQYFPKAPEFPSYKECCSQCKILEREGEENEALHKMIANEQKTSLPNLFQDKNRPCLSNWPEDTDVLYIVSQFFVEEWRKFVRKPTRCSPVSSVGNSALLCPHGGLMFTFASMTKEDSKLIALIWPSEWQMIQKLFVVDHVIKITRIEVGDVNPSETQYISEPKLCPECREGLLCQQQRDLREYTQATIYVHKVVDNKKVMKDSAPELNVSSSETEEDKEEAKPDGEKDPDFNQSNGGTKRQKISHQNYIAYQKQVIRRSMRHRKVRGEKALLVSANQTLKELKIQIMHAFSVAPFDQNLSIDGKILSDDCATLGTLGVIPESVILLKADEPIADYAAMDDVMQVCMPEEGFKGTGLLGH
Procedure, shortened: as §1

USP5 = biological target: T4, USP5 (UniProt P45974)
T4 sequence (whole entry): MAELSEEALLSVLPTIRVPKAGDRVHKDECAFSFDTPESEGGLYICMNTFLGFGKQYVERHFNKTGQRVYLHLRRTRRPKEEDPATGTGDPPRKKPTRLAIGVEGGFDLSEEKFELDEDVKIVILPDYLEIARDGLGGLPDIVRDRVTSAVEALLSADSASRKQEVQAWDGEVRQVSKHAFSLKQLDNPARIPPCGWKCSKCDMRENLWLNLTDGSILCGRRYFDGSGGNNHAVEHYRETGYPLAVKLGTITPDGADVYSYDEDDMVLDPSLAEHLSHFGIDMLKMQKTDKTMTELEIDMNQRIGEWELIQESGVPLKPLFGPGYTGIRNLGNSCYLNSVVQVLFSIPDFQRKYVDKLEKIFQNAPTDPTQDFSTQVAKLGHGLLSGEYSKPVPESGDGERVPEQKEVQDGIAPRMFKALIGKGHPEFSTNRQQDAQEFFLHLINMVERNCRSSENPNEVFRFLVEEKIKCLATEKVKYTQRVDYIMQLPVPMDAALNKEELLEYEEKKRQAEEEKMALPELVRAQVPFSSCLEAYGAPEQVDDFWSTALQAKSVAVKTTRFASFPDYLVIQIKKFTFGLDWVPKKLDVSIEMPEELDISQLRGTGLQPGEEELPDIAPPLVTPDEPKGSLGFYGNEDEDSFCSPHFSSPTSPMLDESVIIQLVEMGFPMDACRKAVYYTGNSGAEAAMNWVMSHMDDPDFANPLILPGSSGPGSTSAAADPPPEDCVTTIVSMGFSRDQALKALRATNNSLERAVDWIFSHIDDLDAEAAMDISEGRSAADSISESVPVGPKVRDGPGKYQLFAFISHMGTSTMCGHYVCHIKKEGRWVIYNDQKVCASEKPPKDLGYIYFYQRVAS
Procedure, shortened: as §1

USP54 = USP54 (UniProt Q70EL1)
Procedure, shortened: as §1

USP7 = USP7 (UniProt Q93009)
Procedure, shortened: as §1

USP8 = biological target: T5, USP8 (UniProt P40818)
T5 sequence (whole entry): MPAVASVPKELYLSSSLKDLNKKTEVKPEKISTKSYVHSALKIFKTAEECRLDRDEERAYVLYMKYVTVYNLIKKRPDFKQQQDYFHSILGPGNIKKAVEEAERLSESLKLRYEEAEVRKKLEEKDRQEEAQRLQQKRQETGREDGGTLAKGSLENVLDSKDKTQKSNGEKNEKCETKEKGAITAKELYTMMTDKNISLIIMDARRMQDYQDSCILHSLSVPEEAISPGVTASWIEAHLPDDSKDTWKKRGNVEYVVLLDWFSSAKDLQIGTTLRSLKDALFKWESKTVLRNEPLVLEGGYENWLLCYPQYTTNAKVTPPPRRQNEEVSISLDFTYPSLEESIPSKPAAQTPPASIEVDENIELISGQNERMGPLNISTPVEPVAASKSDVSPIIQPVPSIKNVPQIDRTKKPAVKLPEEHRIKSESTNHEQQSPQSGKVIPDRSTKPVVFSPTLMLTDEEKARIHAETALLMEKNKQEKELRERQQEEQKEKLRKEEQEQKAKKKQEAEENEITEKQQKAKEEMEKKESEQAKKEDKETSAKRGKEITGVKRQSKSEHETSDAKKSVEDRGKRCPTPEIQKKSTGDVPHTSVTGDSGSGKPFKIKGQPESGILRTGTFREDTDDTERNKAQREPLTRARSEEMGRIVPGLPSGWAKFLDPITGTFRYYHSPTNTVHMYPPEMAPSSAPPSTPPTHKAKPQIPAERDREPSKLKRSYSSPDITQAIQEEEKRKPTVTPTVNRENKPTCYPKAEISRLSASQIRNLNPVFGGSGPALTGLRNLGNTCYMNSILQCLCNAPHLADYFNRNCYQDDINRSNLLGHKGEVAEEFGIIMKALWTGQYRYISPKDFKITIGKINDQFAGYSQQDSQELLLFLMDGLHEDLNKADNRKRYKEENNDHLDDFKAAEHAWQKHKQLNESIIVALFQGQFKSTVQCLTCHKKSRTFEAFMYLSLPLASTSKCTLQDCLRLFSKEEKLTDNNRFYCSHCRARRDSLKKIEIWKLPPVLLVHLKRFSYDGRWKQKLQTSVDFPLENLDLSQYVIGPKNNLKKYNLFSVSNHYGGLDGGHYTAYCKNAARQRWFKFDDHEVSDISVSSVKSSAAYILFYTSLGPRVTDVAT
Procedure, shortened: as §1

Measured: log2 ratio of Biotin-Ahx-Ub-VS probe labelling

Sequence of USP7 (Q93009 whole entry, looked up): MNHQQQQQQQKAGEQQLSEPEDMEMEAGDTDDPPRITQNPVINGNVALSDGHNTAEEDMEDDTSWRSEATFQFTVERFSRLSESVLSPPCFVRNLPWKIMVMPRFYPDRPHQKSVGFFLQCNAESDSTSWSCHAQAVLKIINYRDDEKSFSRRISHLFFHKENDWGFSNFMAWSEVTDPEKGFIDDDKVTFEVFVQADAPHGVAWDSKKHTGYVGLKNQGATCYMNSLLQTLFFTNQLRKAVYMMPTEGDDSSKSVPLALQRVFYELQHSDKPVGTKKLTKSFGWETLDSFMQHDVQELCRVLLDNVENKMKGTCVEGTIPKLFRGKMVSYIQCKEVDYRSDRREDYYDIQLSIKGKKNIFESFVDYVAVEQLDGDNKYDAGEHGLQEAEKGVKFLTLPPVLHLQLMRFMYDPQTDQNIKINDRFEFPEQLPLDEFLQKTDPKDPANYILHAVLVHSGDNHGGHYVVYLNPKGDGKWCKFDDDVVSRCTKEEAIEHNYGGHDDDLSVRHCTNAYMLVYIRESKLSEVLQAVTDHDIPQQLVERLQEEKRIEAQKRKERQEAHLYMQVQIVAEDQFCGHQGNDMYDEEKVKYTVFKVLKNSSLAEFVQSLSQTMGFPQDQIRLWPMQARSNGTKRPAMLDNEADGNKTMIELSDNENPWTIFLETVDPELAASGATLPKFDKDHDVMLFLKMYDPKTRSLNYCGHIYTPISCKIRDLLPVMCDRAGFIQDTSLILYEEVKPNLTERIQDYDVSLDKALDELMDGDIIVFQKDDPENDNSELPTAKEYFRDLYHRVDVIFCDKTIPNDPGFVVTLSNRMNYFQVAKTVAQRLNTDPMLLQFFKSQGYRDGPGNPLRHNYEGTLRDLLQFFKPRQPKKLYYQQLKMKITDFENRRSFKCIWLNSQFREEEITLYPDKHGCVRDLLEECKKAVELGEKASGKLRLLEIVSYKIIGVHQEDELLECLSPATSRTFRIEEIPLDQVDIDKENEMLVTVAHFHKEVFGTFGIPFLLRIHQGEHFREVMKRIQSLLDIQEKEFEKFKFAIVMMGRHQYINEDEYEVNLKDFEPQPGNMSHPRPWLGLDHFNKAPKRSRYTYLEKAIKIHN
Sequence of USP46 (P62068 whole entry): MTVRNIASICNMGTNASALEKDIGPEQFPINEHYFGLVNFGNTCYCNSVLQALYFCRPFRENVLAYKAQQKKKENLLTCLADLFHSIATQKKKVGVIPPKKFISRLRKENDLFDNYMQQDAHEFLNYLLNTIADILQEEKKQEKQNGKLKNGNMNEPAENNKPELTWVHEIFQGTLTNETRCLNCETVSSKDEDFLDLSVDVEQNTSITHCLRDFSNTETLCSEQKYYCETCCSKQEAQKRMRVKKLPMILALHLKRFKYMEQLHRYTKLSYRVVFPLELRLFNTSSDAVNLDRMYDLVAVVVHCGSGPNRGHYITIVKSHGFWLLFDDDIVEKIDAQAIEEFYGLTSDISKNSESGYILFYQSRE
Sequence of USP54 (Q70EL1 whole entry): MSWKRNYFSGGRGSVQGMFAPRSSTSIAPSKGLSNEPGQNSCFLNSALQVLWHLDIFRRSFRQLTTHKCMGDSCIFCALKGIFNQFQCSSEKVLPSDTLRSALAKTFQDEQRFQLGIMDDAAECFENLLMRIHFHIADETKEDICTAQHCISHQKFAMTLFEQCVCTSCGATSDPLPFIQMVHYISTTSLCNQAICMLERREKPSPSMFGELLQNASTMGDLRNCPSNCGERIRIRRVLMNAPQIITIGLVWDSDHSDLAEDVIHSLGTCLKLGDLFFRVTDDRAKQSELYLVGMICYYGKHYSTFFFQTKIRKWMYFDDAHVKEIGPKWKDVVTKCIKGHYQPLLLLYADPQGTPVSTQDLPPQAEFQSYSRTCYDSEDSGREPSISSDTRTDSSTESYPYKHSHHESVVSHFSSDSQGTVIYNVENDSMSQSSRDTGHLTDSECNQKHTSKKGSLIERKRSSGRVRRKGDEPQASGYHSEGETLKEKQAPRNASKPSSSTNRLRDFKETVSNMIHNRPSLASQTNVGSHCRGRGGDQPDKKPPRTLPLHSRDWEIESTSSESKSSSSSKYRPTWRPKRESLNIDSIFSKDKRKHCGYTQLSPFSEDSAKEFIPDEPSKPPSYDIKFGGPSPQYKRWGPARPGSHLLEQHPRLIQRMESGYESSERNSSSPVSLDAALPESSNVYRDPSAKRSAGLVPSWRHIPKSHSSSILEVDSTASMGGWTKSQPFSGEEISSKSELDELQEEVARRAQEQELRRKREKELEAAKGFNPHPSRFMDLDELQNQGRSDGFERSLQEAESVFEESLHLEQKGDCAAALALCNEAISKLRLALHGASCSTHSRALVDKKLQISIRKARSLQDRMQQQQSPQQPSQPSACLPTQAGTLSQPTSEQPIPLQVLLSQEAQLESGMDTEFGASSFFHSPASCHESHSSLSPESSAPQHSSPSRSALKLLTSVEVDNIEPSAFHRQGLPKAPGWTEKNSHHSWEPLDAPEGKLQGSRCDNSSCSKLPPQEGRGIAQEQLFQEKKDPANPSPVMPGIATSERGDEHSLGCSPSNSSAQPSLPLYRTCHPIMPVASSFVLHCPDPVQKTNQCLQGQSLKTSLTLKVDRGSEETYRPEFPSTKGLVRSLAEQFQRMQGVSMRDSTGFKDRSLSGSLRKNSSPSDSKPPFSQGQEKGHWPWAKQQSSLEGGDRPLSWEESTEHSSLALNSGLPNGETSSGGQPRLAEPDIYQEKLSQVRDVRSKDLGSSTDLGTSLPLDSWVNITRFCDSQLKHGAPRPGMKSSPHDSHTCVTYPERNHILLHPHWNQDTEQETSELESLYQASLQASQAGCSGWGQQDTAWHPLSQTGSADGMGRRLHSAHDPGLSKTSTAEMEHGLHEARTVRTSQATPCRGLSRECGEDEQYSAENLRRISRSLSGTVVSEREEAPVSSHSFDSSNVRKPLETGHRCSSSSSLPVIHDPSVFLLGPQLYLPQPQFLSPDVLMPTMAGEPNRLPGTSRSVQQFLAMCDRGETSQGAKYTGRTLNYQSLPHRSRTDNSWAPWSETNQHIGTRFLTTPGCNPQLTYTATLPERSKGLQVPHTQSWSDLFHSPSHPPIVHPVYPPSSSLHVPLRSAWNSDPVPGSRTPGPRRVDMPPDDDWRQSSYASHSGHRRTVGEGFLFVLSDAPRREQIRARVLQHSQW

O=C(CCl)N1CCC(c2ccn[nH]2)C1 (stereo not drawn)
inactive: USP42 -0.237 | USP46 -0.0632 | USP47 -0.0366 | USP48 -0.675 | USP5 -0.0093 | USP54 -0.0323 | USP7 -0.384 | USP8 -0.487
